This is an account of results in publication PMC5540273 (PLoS ONE, 2017).

Common to all, as to conditions: concentration: 1 μM, replicates: in singlicate; n = 1
Test [1] has as its system CSF1R-autoinhibited.
Test [2] deals with CSF1R.
The test system of test [3] is CSK.
Test [4] relates to CSNK1A1L.
Test [5] relates to CSNK1A1.
The subject of test [6] is CSNK1D.
Test [7] deals with CSNK1E.
The test system of test [8] is CSNK1G1.
Test [9] concerns CSNK1G2.
Test [10] relates to CSNK1G3.
The subject of test [11] is CSNK2A1.
For test [12], the system named is CSNK2A2.
Test [13] concerns T1, CTK.
T1 construct: gene MATK

Test [14] relates to DAPK1.
The subject of test [15] is DAPK2.
Test [16] has as its system DAPK3.
Test [17] deals with T2, DCAMKL1.
T2 construct: gene DCLK1

In test [18] the test system is T3, DCAMKL2.
T3 construct: gene DCLK2

Test [19] deals with T4, DCAMKL3.
T4 construct: gene DCLK3

Test [20] concerns DDR1.
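Note: KINOMEscan kinase panel screen.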

On to `CNc1nccc(-c2c(-c3ccc(F)cc3)ncn2CCCN2CCOCC2)n1` [SB-222516], for which the “%Inh” value in [1] is on record as 0%; in test [2], 0%; in test [3] it was 0%; in [4], 2%; in test [5], 0%; in [6] it was 8%. Moreover, the “%Inh” value in test [7] is listed as 19%; in test [8], 4%; in test [9] it was 10%; in [10], 4%; in [11] it was 6%; in test [12], 5%. Further, the “%Inh” value in test [13] amounted to 0%; in test [14] it was 0%; in test [15], 0%; in test [16] it was 15%; in test [17], 8%; in test [18], 0%. In addition, the “%Inh” value in test [19] was 19%; in test [20], 0%.

For the compound `Clc1ccc(-c2cc(-c3c[nH]nc3-c3ccccn3)ccn2)cc1` [GW681251], the “%Inh” value is given as 0% in test [1]; 8% in [2]; 0% in test [3]; 1% in test [4]; 18% in test [5]; 42% in test [6]. Besides, the “%Inh” value in test [7] was found to be 33%; in test [8], 0%; in test [9] it was 0%; in test [10] it was 0%; in test [11] it was 0%; in test [12] it was 21%. Also, the “%Inh” value worked out at 0% in test [13]; 0% in test [14]; 0% in test [15]; 30% in test [16]; 0% in test [17]; 0% in [18]. Besides, the “%Inh” value in test [19] is given as 0%; in test [20] it was 73%.

On to `CN1c2ccc(-c3ccc(C(=O)NCCO)cc3)cc2-c2[nH]ncc2S1(=O)=O`, for which the “%Inh” value in test [1] is 25%; in test [2], 0%; in [3], 9%; in test [4], 7%; in [5] it was 4%; in [6], 5%. Also, the “%Inh” value turned out to be 3% in test [7]; 0% in test [8]; 0% in [9]; 6% in [10]; 25% in test [11]; 47% in test [12]. The “%Inh” value in test [13] is recorded as 0%; in [14] it was 32%; in [15] it was 36%; in test [16], 31%; in test [17] it was 26%; in [18], 12%. Also, the entries for the “%Inh” value in test [19] and in test [20] were 2% and 0%, respectively.

`CN1CCC(n2cnc(-c3ccc(F)cc3)c2-c2ccnc(NC3CCNCC3)n2)CC1` [SB-229482]: the “%Inh” value in test [1] is on record as 47%; in test [2], 16%; in test [3] it was 0%; in test [4], 28%; in [5], 95.1%; in test [6], 92.1%. Besides, the “%Inh” value in test [7] came to 93.4%; in test [8] it was 0%; in test [9], 0%; in test [10], 0%; in [11] it was 12%; in [12], 21%. The “%Inh” value is given as 9% in [13]; 14% in test [14]; 15% in test [15]; 0% in test [16]; 0% in test [17]; 16% in [18]. For the same compound, the “%Inh” value in [19] is listed as 16%; in test [20], 0%.

In the case of `Cn1ccc2ncnc(Nc3ccc(Oc4cccc(Cl)c4)c(Cl)c3)c21`, the “%Inh” value in [1] is reported as 1%; in test [2], 17%; in test [3], 46%; in test [4], 16%; in test [5] it was 14%; in test [6] it was 10%. Moreover, the “%Inh” value in test [7] turned out to be 0%; in [8], 6%; in [9], 0%; in test [10] it was 0%; in [11], 0%; in test [12], 39%. Also, the “%Inh” value in test [13] was 45%; in test [14], 18%; in test [15], 0%; in test [16] it was 0%; in test [17] it was 43%; in [18], 5%. The “%Inh” value in test [19] and in test [20] was 0% in each case.

Consider `O=C(Nc1ccccc1)Nc1ccc(Oc2ccc3nccn3n2)cc1`, for which the “%Inh” value in [1] is 0%; in test [2] it was 39%; in test [3] it was 0%; in test [4], 6%; in test [5], 19%; in test [6], 1%. Further, the “%Inh” value in test [7] amounted to 1%; in test [8], 0%; in [9] it was 0%; in [10], 29%; in [11] it was 0%; in test [12], 0%. Besides, the “%Inh” value in test [13] is reported as 100%; in test [14], 0%; in test [15], 1%; in test [16] it was 0%; in [17] it was 9%; in test [18], 10%. The “%Inh” value in [19] was 59%; in test [20], 98.6%.

Regarding `Nc1nc(-c2ccc3c(N)n[nH]c3c2)cc(N2CCCCC2)n1` [GSK2228768], the “%Inh” value turned out to be 0% in [1]; 1% in test [2]; 0% in test [3]; 1% in test [4]; 0% in test [5]; 11% in test [6]. In addition, the “%Inh” value is 0% in test [7]; 0% in test [8]; 0% in test [9]; 4% in test [10]; 0% in test [11]; 12% in test [12]. For the same compound, the “%Inh” value in test [13] was determined as 0%; in [14], 3%; in test [15], 0%; in [16], 6%; in test [17] it was 0%; in [18], 15%. For the same compound, the “%Inh” value in test [19] and in test [20] was 0% each time.

For the compound `O=c1cc(N2CCOCC2)nc2n(Cc3cccc(Cl)c3)ccn12` [GSK2296823], the “%Inh” value is given as 0% in [1]; 1% in [2]; 0% in test [3]; 12% in test [4]; 42% in test [5]; 19% in test [6]. Besides, the “%Inh” value is on record as 34% in test [7]; 10% in test [8]; 0% in test [9]; 23% in [10]; 0% in [11]; 0% in test [12]. For the same compound, the “%Inh” value in test [13] is 22%; in test [14], 0%; in test [15], 0%; in test [16], 7%; in test [17], 17%; in test [18], 12%. In addition, the results for the “%Inh” value in test [19] and in test [20] were 0% and 21%, respectively.

On to `N#Cc1ccc(Oc2ccc(Nc3ncnc4cc[nH]c34)cc2Cl)cc1`, for which the “%Inh” value came out at 3% in test [1]; 7% in test [2]; 33% in test [3]; 15% in test [4]; 2% in test [5]; 5% in test [6]. The “%Inh” value in test [7] came out at 7%; in test [8], 8%; in test [9], 25%; in [10], 21%; in test [11] it was 48%; in [12] it was 24%. Further, the “%Inh” value in test [13] is 5%; in test [14] it was 30%; in [15], 16%; in [16] it was 15%; in test [17], 9%; in [18], 24%. The “%Inh” value is listed as 20% in test [19] and 9% in test [20].

In the case of `COc1ccc(NC(=O)c2ccc(-c3cc(-c4nnc(C)o4)ccc3C)cc2)cc1` [GW595885], the “%Inh” value in test [1] is listed as 7%; in test [2] it was 14%; in test [3], 0%; in test [4], 5%; in test [5], 0%; in test [6], 0%. Moreover, the “%Inh” value in test [7] is reported as 0%; in test [8] it was 0%; in test [9] it was 0%; in test [10], 14%; in test [11] it was 0%; in [12], 11%. Besides, the “%Inh” value in test [13] came out at 0%; in test [14], 0%; in test [15] it was 0%; in test [16], 13%; in test [17] it was 8%; in [18], 0%. In addition, the “%Inh” value was determined as 2% in [19] and 13% in [20].

In the case of `CSc1nn2c(=O)cc(N3CCOCC3)nc2n1Cc1cccc(Cl)c1Cl` [GSK2347225], the “%Inh” value in test [1] was 0%; in test [2], 4%; in [3] it was 0%; in test [4], 32%; in [5], 0%; in [6], 13%. Further, the “%Inh” value is 87% in test [7]; 6% in test [8]; 0% in [9]; 33% in [10]; 5% in test [11]; 33% in test [12]. Besides, the “%Inh” value in [13] came to 0%; in [14], 14%; in test [15], 5%; in test [16], 24%; in test [17] it was 29%; in [18], 0%. Further, the figures for the “%Inh” value in test [19] and in test [20] were 3% and 17%, respectively.

For `Nc1nc(-c2ccc3c(N)n[nH]c3c2)cc(N2CCC[C@@H](C(=O)Nc3ccccc3)C2)n1.O=C(O)C(F)(F)F.O=C(O)C(F)(F)F` [GSK2288359], the “%Inh” value in test [1] came to 0%; in test [2], 13%; in [3], 8%; in test [4] it was 0%; in test [5] it was 0%; in test [6], 0%. In addition, the “%Inh” value in test [7] was determined as 15%; in test [8] it was 8%; in [9] it was 100%; in [10], 25%; in test [11] it was 1%; in test [12], 18%. In addition, the “%Inh” value in test [13] is recorded as 0%; in [14], 7%; in [15], 0%; in [16] it was 0%; in test [17], 12%; in [18], 0%. The “%Inh” value in [19] and in test [20] was 0% throughout.

As for `C[C@@H]1CCN(C(=O)CO)C[C@@H]1N(C)c1ncnc2[nH]ccc12`, the “%Inh” value in [1] is given as 19%; in [2], 8%; in test [3], 21%; in [4], 0%; in [5] it was 33%; in test [6], 6%. Moreover, the “%Inh” value turned out to be 0% in [7]; 0% in test [8]; 0% in test [9]; 10% in test [10]; 0% in [11]; 0% in test [12]. In addition, the “%Inh” value was 14% in [13]; 2% in [14]; 7% in test [15]; 10% in test [16]; 6% in [17]; 0% in [18]. In addition, the results for the “%Inh” value in test [19] and in test [20] were 90% and 0%, respectively.

As for `O=C(Nc1ccccc1F)NC1CCN(c2ccnc(Nc3ccc(F)cc3)n2)C1` (stereo not drawn) [GSK1379722], the “%Inh” value in test [1] stood at 7%; in test [2], 4%; in [3], 0%; in [4], 0%; in test [5], 0%; in [6] it was 13%. The “%Inh” value in test [7] is given as 27%; in test [8] it was 0%; in test [9], 100%; in test [10], 8%; in [11] it was 0%; in [12], 0%. For the same compound, the “%Inh” value in test [13] came out at 0%; in [14] it was 0%; in test [15], 0%; in test [16] it was 5%; in [17] it was 0%; in test [18], 0%. Also, the results for the “%Inh” value in test [19] and in test [20] were 5% and 3%, respectively.

Take `O=C(c1ccc(-c2cc(-c3c[nH]nc3-c3ccccn3)ccn2)cc1)N1CCCC1` [GW792479]: the “%Inh” value in test [1] stood at 0%; in [2] it was 0%; in test [3], 17%; in test [4] it was 0%; in test [5], 59%; in [6], 49%. The “%Inh” value in [7] was determined as 30%; in [8] it was 9%; in test [9], 9%; in [10], 0%; in test [11] it was 0%; in test [12], 0%. Further, the “%Inh” value worked out at 0% in test [13]; 0% in [14]; 33% in test [15]; 85% in test [16]; 19% in test [17]; 10% in test [18]. Moreover, the “%Inh” value in [19] and in test [20] was 0% in each case.
